Assays:
Details in all cases: concentration: 1 μM, replicates: in singlicate; n = 1
[1] = test system: TTK
[2] = test system: TXK
[3] = test system: TYK2(JH1domain-catalytic)
[4] = test system: TYK2(JH2domain-pseudokinase)
[5] = test system: TYRO3
[6] = test system: ULK1
[7] = test system: ULK2
[8] = test system: ULK3
[9] = test system: T1, VEGFR2
T1 construct: gene KDR

[10] = test system: T2, VPS34
T2 construct: gene PIK3C3
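Further: KINOMEscan kinase panel screen.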

SMILES	%Inh [1]	%Inh [2]	%Inh [3]	%Inh [4]	%Inh [5]	%Inh [6]	%Inh [7]	%Inh [8]	%Inh [9]	%Inh [10]
COc1cc2ncnc(Nc3ccc4nc(-c5ccccc5)[nH]c4c3)c2cc1OC.Cl [GW282450]	30%	0%	9%	10%	0%	1%	0%	2%	27%	7%
O=S(=O)(c1ccc(-c2ccnc3[nH]ccc23)cc1)N1CCCC1 [GSK846226]	20%	9%	62%	20%	0%	19%	0%	27%	15%	46%
COC(=O)c1c(-c2ccccc2)c2cc(C(=O)O)ccc2c(=O)n1Cc1ccccc1	4%	0%	0%	4%	7%	0%	0%	0%	0%	9%
Cl.c1ccc(-c2n[nH]cc2-c2ccnc(-c3ccc(CN4CCOCC4)cc3)c2)nc1 [GW776245]	31%	7%	0%	0%	0%	0%	0%	20%	0%	0%
Cc1ccc(C(=O)Nc2ccc(Nc3ccnc4cc(-c5ccccn5)ccc34)cc2O)cc1.Cl [GW440146]	0%	5%	28%	19%	0%	0%	0%	3%	13%	0%
COc1cccc(NC(=O)NC2CCN(c3ccnc(Nc4ccc(F)cc4)n3)C2)c1 (stereo not drawn) [GSK1379721]	9%	41%	26%	52%	0%	13%	0%	9%	10%	7%
Cc1cc(NCC(c2ccccc2)c2ccccc2)nc(NCc2ccc(C(F)(F)F)cc2)n1 [GW497681]	0%	0%	9%	23%	0%	0%	0%	0%	0%	0%
CCn1c(-c2cccnc2O)nc2cnccc21 [SB-736715]	0%	0%	0%	0%	0%	0%	0%	0%	0%	0%
Clc1cc(Cl)cc(Nc2ccnc(Nc3cc(Cl)cc(Cl)c3)n2)c1 [GSK175726]	0%	0%	0%	0%	0%	0%	0%	0%	12%	0%
